Compound activity: PubChem, National Center for Advancing Translational Sciences (NCATS)
Rows were chosen to be rich in hits. Some 19% of all compounds tested hit in one or more screens of this group.
HepG2 viability = HepG2 cytotoxicity, counter-screen for TGF-b inhibitors. HepG2 CAGA-GFP viability, ATP luminescence, 18 h. Potency, µM (series often up to 46.1 µM), inactives show top-dose activity change, negative = cytotoxicity, hits mostly cytotoxic. 410,000 compounds, 0.76% hits; also: potency is read from the fitted curve at half-maximal effect
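HepG2 CAGA-GFP cells (1000/well, DMEM with 1% FBS) received compound, then TGF-beta at 500 pg/mL final, and were incubated 18 hours at 37 degrees C. Viability was read by CellTiter-Glo luminescence. Media-only wells were set as complete cell-killing and DMSO as no toxicity.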
S-ASM inh = human S-ASM enzyme inhibition; P17405; placental ASM, HMU-PC fluorogenic substrate, 60 min; Potency, µM (doses to about 57.5 µM), inactives show at the highest dose activity change, negative = inhibition, usual class: inhibitors; 340,000 compounds, 0.006% hits; AID 504937; also: potency is read from the fitted curve at half-maximal effect
Target sequence (P17405 47-631 limits assumed): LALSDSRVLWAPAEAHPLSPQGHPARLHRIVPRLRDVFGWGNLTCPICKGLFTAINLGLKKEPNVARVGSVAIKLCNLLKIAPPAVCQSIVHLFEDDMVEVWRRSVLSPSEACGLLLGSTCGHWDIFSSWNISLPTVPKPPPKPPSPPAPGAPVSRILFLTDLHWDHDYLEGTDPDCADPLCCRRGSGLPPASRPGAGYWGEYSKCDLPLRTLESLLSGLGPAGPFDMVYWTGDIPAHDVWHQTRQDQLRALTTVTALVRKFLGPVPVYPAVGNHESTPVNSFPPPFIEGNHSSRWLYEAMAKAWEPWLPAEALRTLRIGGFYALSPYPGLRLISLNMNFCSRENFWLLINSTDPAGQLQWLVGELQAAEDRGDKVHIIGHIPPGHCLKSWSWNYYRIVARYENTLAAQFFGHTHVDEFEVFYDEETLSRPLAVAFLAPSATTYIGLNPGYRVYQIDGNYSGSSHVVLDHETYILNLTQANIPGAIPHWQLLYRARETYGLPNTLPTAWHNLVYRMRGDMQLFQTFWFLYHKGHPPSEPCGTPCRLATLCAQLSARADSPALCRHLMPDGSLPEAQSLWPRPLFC
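Steps: dispense placental human ASM, pin compound, wait 10 min at room temperature, add HMU-PC0 substrate at 9 uM final, incubate 60 min at 37 °C, add stop solution raising pH to 10, read fluorescence.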
TDP1 cell CPT = DT40-hTDP1 cell growth loss with CPT. 420,000 compounds, 12% hits. Potency, µM (top dose mostly 46.2 µM), inactives show at the top dose activity change, negative = growth inhibition, usual class: inhibitors. AID 686979. chicken DT40 Tdp1-/-;hTDP1 cells + 20 nM CPT, ATP luminescence, 48 h; also: potency is read from the fitted curve at half-maximal effect; % is scaled to controls: 0 for no effect and ±100 for the full control effect; nearly all actives have a fitted effect of over 55% in size
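Chicken DT40 Tdp1-/- cells stably complemented with human TDP1 were seeded at 400 cells/well in medium containing 20 nM camptothecin, exposed to pin-transferred compounds, and grown at 37 °C for at least 48 hr. Viability was read as ATP luminescence.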
TGFb inhibitor = TGF-b pathway inhibition. Potency, µM (doses to about 46.1 µM), without a hit: at the top dose activity, negative = inhibition, usual class: inhibitors. HepG2 CAGA-GFP TGF-b/SMAD3 reporter, GFP fluorescence, 18 h; TGF-beta stimulated, 500 pg/mL final. 410,000 compounds, 1.2% hits; also: potency is read from the fitted curve at half-maximal effect; % is scaled to controls: 0 for no effect and ±100 for the full control effect; nearly all actives have a fitted effect of over 65% in size
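Using HEPG2 CAGA-GFP reporter cells at 1000 cells/well, we pinned test compounds, stimulated with recombinant TGF-beta (500 pg/mL final) and measured total well GFP after 18 h.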
DT40 TDP1 no CPT = qHTS for Inhibitors of human tyrosyl-DNA phosphodiesterase 1 (TDP1): qHTS in cells in absence of CPT | 420,000 compounds, 15% hits | Potency, µM (top dose mostly 46.2 µM), for the others: at the top dose activity change, negative = growth inhibition, most hits filed as inhibitors | AID 686978, 2013 | DT40 Tdp1-/- hTDP1 cells, no CPT, ATP luminescence, 48 h; also: potency is read from the fitted curve at half-maximal effect; % is scaled to controls: 0 for no effect and ±100 for the full control effect; nearly all actives have a fitted effect of over 55% in size
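Stably hTDP1-transfected Tdp1-null chicken DT40 cells were treated with library compounds minus camptothecin and grown for at least 48 hr at 37 °C, after which cellular ATP was quantified by luminescence.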
IL-1B inflam inh = blocks inflammasome-driven IL-1 beta release; THP-1 LPS/ATP IL-1B secretion, AlphaLISA, 16 h; stronger effect = lower value; activity change, % at 57.5 µM; 360,000 compounds, 4.7% hits; AID 743279; in the data active = activity change below about -50%; inconclusive = mostly about -30% to -49%; also: % is scaled to controls: 0 for no effect and ±100 for the full control effect
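THP-1 cells pretreated 1 hr with compounds (up to 57.5 uM final), then stimulated with LPS (250 ng/mL final) plus ATP (1.25 mM final); secreted IL-1B measured by AlphaLISA after 16 hr, decreased signal indicating inhibition.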
Active calls of the source: *; [ ] = dose if it differs, or a comment. Unless noted, calls follow the shape of the dose curve; as a rule, active = well fitted curve in the direction sought with a large enough effect; inconclusive = small, poorly fitted or top-dose-only effect, or another doubt; inactive = no such curve, though single readings can be large; an effect the other way counts as inactive or inconclusive.

How did Cc1cc(C)c(S(=O)(=O)/N=C2/C=C(SCC(=O)O)C(=O)c3ccccc32)cc1C do in these assays?
HepG2 viability: -105%; S-ASM inh: inconclusive; TDP1 cell CPT: 1.8µM*; TGFb inhibitor: inconclusive; DT40 TDP1 no CPT: 1.8µM*; IL-1B inflam inh: inconclusive

What do the screens show for `O=c1c2cccnc2n(Cc2ccccc2F)c(=O)n1Cc1ccc(F)cc1`?
HepG2 viability: 2%; TDP1 cell CPT: -20%; TGFb inhibitor: -5%; DT40 TDP1 no CPT: inconclusive

Results for Cc1ccc(Cn2c(=O)c3cccnc3n(Cc3ccc(C)cc3)c2=O)cc1 ?
HepG2 viability: 1%; TDP1 cell CPT: -27%; TGFb inhibitor: -1%; DT40 TDP1 no CPT: -19%

What do the screens show for `Cc1ccc(CC(=O)Nc2ccc([N+](=O)[O-])cc2C)cc1`?
HepG2 viability: 0%; S-ASM inh: -2%; TDP1 cell CPT: -15%; TGFb inhibitor: -14%; DT40 TDP1 no CPT: -4%; IL-1B inflam inh: -57*

How did Cc1ccc(S(=O)(=O)N2[C@@H](c3cccc(Cl)c3)C(C(=O)O)=CC[C@H]2c2ccc(C(C)C)cc2)cc1 do in these assays?
HepG2 viability: -15%; S-ASM inh: -16%; TDP1 cell CPT: -26%; TGFb inhibitor: inconclusive; DT40 TDP1 no CPT: -20%; IL-1B inflam inh: 28

Results for O=C(Nc1ccc(F)cc1)c1ccc(S(=O)(=O)N2CCCC2)cc1 ?
HepG2 viability: -1%; S-ASM inh: -1%; TDP1 cell CPT: 2%; TGFb inhibitor: 12%; DT40 TDP1 no CPT: inconclusive; IL-1B inflam inh: -75*

What do the screens show for `Cn1ncc(N=Cc2ccc([N+](=O)[O-])cc2)c1C(=O)Nc1ccccc1`?
HepG2 viability: -12%; S-ASM inh: -6%; TDP1 cell CPT: -8%; TGFb inhibitor: 0%; DT40 TDP1 no CPT: -28%; IL-1B inflam inh: 0

How did Cc1ccccc1NC(=O)c1c(NC(=O)C(F)(F)F)sc2c1CCCCC2 do in these assays?
HepG2 viability: -38%; TDP1 cell CPT: 3.7µM*; TGFb inhibitor: 1.4µM*; DT40 TDP1 no CPT: 2.9µM*

What do the screens show for `CCOc1ccccc1N1CC(C(=O)Nc2cccc(S(=O)(=O)N3CCCCC3)c2)CC1=O` (stereo not drawn)?
HepG2 viability: -30%; S-ASM inh: -1%; TDP1 cell CPT: inconclusive; TGFb inhibitor: inconclusive; DT40 TDP1 no CPT: 23µM*; IL-1B inflam inh: -27

Results for Cn1nc(C(=O)NNC(=O)c2cccc(Cl)c2)c2ccccc2c1=O ?
HepG2 viability: -2%; S-ASM inh: 6%; TDP1 cell CPT: -1%; TGFb inhibitor: -4%; DT40 TDP1 no CPT: 14%; IL-1B inflam inh: 0

How did COc1ccc(C(CNC(=O)c2cccc(S(=O)(=O)N(C)c3ccccc3)c2)N2CCCC2)cc1 (stereo not drawn) do in these assays?
HepG2 viability: -32%; S-ASM inh: 7%; TDP1 cell CPT: inconclusive; TGFb inhibitor: -7%; DT40 TDP1 no CPT: 4.1µM*; IL-1B inflam inh: -29

Results for COc1cccc(-c2nc3cc4c(cc3cc2CN(C(=O)c2cc(C)nn2C)C2CC2)CCC4)c1OC ?
TDP1 cell CPT: 4.1µM*; DT40 TDP1 no CPT: 16µM*

Results for c1ccc(-c2noc(CN3CCN(c4ccccc4)CC3)n2)cc1 ?
HepG2 viability: -24%; S-ASM inh: 0%; TDP1 cell CPT: -20%; TGFb inhibitor: -11%; DT40 TDP1 no CPT: -3%; IL-1B inflam inh: 21

How did CCc1ccccc1NC(=O)c1cnc2sc(N3CCCC3)nn2c1=O do in these assays?
HepG2 viability: -5%; TDP1 cell CPT: -18%; TGFb inhibitor: -19%; DT40 TDP1 no CPT: 2%

How did CCC(CO)Oc1cc(NCc2cccc(Cl)c2)c2ncn(C(C)C)c2c1 (stereo not drawn) do in these assays?
HepG2 viability: -76%; S-ASM inh: 13%; TDP1 cell CPT: inconclusive; TGFb inhibitor: 20µM*; DT40 TDP1 no CPT: inconclusive; IL-1B inflam inh: -3

Results for CCc1cccc(C)c1NC(=O)Cn1c(=O)cc(C(F)(F)F)c2c(C)nn(C)c21 ?
HepG2 viability: 0%; TDP1 cell CPT: inconclusive; TGFb inhibitor: -12%; DT40 TDP1 no CPT: inconclusive

Results for CC(NCc1ccc(S(N)(=O)=O)cc1)C(=O)Nc1cccc(Cl)c1 (stereo not drawn) ?
HepG2 viability: 15%; S-ASM inh: 2%; TDP1 cell CPT: 9%; TGFb inhibitor: 2%; DT40 TDP1 no CPT: 7%; IL-1B inflam inh: -7

Results for S=C(NCc1ccccn1)Nc1cccc(Cl)c1 ?
HepG2 viability: -1%; S-ASM inh: 2%; TDP1 cell CPT: inconclusive; TGFb inhibitor: -24%; DT40 TDP1 no CPT: inconclusive; IL-1B inflam inh: -18

How did CCc1ccc(NC(=O)[C@H](Cc2ccccc2)N2Cc3ccccc3C2=O)cc1 do in these assays?
HepG2 viability: -18%; TDP1 cell CPT: 7%; TGFb inhibitor: -8%; DT40 TDP1 no CPT: inconclusive

Results for CCCCCc1c(-c2ccc(Cl)cc2)ncn1CCc1ccccc1OC ?
TDP1 cell CPT: 8.2µM*; DT40 TDP1 no CPT: 7.3µM*; IL-1B inflam inh: -63*

How did Cc1c(C(=O)Nc2cc(F)cc(F)c2)cnn1-c1ccccc1 do in these assays?
HepG2 viability: -25%; S-ASM inh: -8%; TDP1 cell CPT: 13µM*; TGFb inhibitor: -10%; DT40 TDP1 no CPT: 12µM*; IL-1B inflam inh: -18

Results for COc1ccc2cc1Oc1ccc(cc1)CC1c3c(cc(OC)c4c3Oc3cc5c(cc3O4)CCNC5C2)CCN1C (stereo not drawn) ?
HepG2 viability: -103%; S-ASM inh: -4%; TDP1 cell CPT: 2.9µM*; TGFb inhibitor: 10µM*; DT40 TDP1 no CPT: 1.6µM*; IL-1B inflam inh: -11

What do the screens show for `COc1cccc(CNS(=O)(=O)c2cc(-c3cc(C)no3)ccc2C(C)C)c1`?
HepG2 viability: -5%; S-ASM inh: -23%; TDP1 cell CPT: 21µM*; TGFb inhibitor: inconclusive; DT40 TDP1 no CPT: inconclusive; IL-1B inflam inh: -24

How did Cc1ccc(-c2nc(C)c(CCNC(=O)C(=O)Nc3cc(C)ccc3C)s2)cc1 do in these assays?
HepG2 viability: 7%; TGFb inhibitor: 4%
